This is part of a sample that, as a whole, favours compounds with a hit. Of some 83,000 tested, about 20% had one in any assay.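 Negative percent growth values reflect cell death: -40 means 40% of the cells present at the start died, and -100 means all died.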 Active and inactive are the calls of the source. How the source made its calls: active means growth percent below 10; inactive means the rest.
Assays:
Experiment in all cases: NCI-60 one-dose screen, 48 h (100 = growth as untreated, 0 = no growth, -100 = all killed)
Conditions in all cases: 10 µM unless noted
[1] = tested on: NCI-H23 lung
[2] = tested on: NCI-H226 lung
[3] = tested on: NCI-H322M lung
[4] = tested on: HOP-62 NSCLC
[5] = tested on: NCI-H460 lung
[6] = tested on: HOP-92 NSCLC
[7] = tested on: NCI-H522 lung
[8] = tested on: A549/ATCC NSCLC
[9] = tested on: 786-0 renal
[10] = tested on: COLO 205 colon
[11] = tested on: DU-145 prostate
[12] = tested on: MALME-3M melanoma
[13] = tested on: MDA-MB-231 breast
[14] = tested on: RXF 393 renal
[15] = tested on: SF-268 CNS
[16] = tested on: SF-295 CNS
[17] = tested on: SF-539 CNS
[18] = tested on: UACC-257 melanoma
[19] = tested on: M14 melanoma
[20] = tested on: K-562 leukemia

Measured: growth

O=C1/C(=C/c2ccc(OCCCOc3ccc(Cl)cc3)cc2)N=C2SCCCN12
inactive: [1] 49.7% | [2] 86.4% | [3] 103% | [4] 99.1% | [5] 98.1% | [6] 92.5% | [7] 34.6% | [8] 73.4% | [9] 82.1% | [10] 78.2% | [11] 94.5% | [12] 122% | [13] 77.3% | [14] 110% | [15] 100% | [16] 66.7% | [17] 97% | [18] 102% | [19] 95.9%

CC(=O)OC[C@H]1O[C@H](OC(C)=O)[C@H](NC(=O)/C=C/CCl)[C@@H](OC(C)=O)[C@@H]1OC(C)=O
inactive: [1] 75.4% | [2] 109% | [3] 84.5% | [4] 96.1% | [5] 96.6% | [6] 76.6% | [8] 87.6% | [9] 68% | [10] 74.9% | [11] 93.2% | [12] 83.2% | [13] 46.3% | [14] 75.2% | [15] 89.3% | [16] 87.5% | [17] 65.6% | [18] 64% | [19] 87.5%
active: [7] -64%

CCOc1nc(-c2ccccc2)cc2c(O)c(C(=O)O)[nH]c(=O)c12
active: [14] -10.5%
inactive: [1] 60.9% | [2] 101% | [3] 147% | [4] 98.2% | [5] 102% | [6] 28.2% | [7] 136% | [8] 108% | [9] 111% | [10] 118% | [11] 101% | [20] 112% | [13] 104% | [15] 99.2% | [16] 104% | [17] 94.6% | [18] 60.7% | [19] 102%

CN1CCN(c2nc(NCCCCNc3ccnc4cc(Cl)ccc34)c3ccccc3n2)CC1
inactive: [1] 82.8% | [2] 98.7% | [3] 84.9% | [4] 76.5% | [5] 68.1% | [6] 54.8% | [7] 39.8% | [8] 49.3% | [9] 74.9% | [11] 75.7% | [15] 64.9% | [16] 80%
active: [10] -2.21% | [12] -53.5% | [13] -5.35% | [14] 9.29% | [17] -73.7% | [18] -32.4% | [19] -75.9%

CC(C)(CCCN=C(N)Nc1ccc(Cl)cc1)c1ccc(F)cc1
inactive: [1] 55.6% | [2] 95.6% | [3] 70.9% | [4] 69.2% | [5] 46.1% | [6] 28% | [7] 62% | [8] 79.6% | [9] 73.4% | [11] 80.1% | [12] 64.3% | [13] 41% | [14] 88.7% | [15] 72.6% | [16] 53.1% | [17] 76.1% | [18] 86.6% | [19] 51.5%
active: [10] -54%

C=C1C(=O)O[C@H]2[C@H]1CC/C(COC(=O)NCc1ccc(OC)c(OC)c1)=C\CC[C@@]1(C)O[C@@H]21
inactive: [1] 45.8% | [2] 85.9% | [3] 97.6% | [4] 87.8% | [5] 87.8% | [6] 66.2% | [8] 97.9% | [9] 81.6% | [11] 28.6% | [12] 61.5% | [13] 55% | [14] 20.7% | [15] 79.8% | [16] 88.2% | [17] 42.9% | [18] 64.2% | [19] 61.5%
active: [7] -65.5% | [10] 8.26%

CC/C=C\C/C=C\C[C@H]1C/C=C2/C(=O)C=C[C@@H]2C/C=C\CCC(=O)O1
active: [2] -36.1% | [4] -1.49% | [5] -4.43% | [6] -11.8% | [7] -69.9% | [8] 2.89% | [9] -43.7% | [10] -29.9% | [14] -71.3% | [16] 3.94% | [17] -25.5% | [18] -13.3% | [19] 7.48%
inactive: [1] 12.1% | [3] 45.3% | [11] 23.2% | [12] 29.6% | [13] 19.3% | [15] 21%

COc1ccc(C(=O)/C=C/c2cccnc2Nc2cc(OC)c(OC)c(OC)c2)cc1
active: [5] 5.28% | [17] 4.67%
inactive: [1] 59.2% | [2] 41% | [3] 80.5% | [4] 48% | [6] 49.3% | [7] 14.8% | [8] 23.6% | [9] 39.2% | [10] 38.6% | [11] 31.9% | [12] 80.5% | [13] 49% | [14] 12.9% | [15] 14.9% | [16] 27.4% | [18] 35.8% | [19] 42.7%

CCN(CC)c1ccc2c(c1)Oc1nc(N)c(C#N)c(N)c1C2Sc1ccc(SC)cc1 (centres undefined)
active: [1] -22.7% | [2] -46.9% | [3] -15.1% | [4] -25.3% | [5] -15.3% | [6] -12.5% | [7] -50.8% | [8] -2.37% | [9] -39.1% | [10] -73.6% | [11] -48% | [12] -15.9% | [13] -39.3% | [14] -67.6% | [15] 4.56% | [16] -54.2% | [17] -71.8% | [19] -42.3%
inactive: [18] 55.6%

COc1ccc(CN2c3ccccc3Sc3ccccc32)cc1O
active: [7] -40.4% | [10] -7.4% | [14] -9.86% | [16] 4.23% | [17] -11%
inactive: [1] 36.6% | [2] 71% | [3] 33.1% | [4] 36.3% | [5] 10% | [6] 50.4% | [8] 24.2% | [9] 42.5% | [11] 17.9% | [12] 71.9% | [13] 41.2% | [15] 45.6% | [18] 52.5% | [19] 14.4%

CS(=O)(=O)c1ccc(-n2nc(-c3ccc(Br)cc3)c3ccccc3c2=O)cc1
inactive: [1] 95% | [2] 100% | [3] 109% | [4] 97.2% | [5] 99.1% | [6] 85.7% | [7] 97% | [8] 97.9% | [9] 121% | [10] 103% | [11] 99.2% | [20] 90.9% | [13] 90.1% | [14] 97.1% | [15] 95% | [16] 94% | [17] 96.2% | [18] 97.3% | [19] 107%

O=c1oc2c(C(F)(F)F)cccc2cc1-c1csc(Nc2ccc(OCCF)cc2)n1
active: [5] 4.07% | [7] -42.9% | [9] 9.77% | [10] -71.8% | [11] 2.54% | [13] 9.58% | [16] 4.4% | [17] -28.6% | [19] 4.98%
inactive: [1] 24.2% | [2] 17.3% | [3] 31% | [4] 22.5% | [6] 27.4% | [8] 18.1% | [12] 66.2% | [14] 22.5% | [15] 23.3% | [18] 55.2%

Cc1cc(N2CCCCC2)nc(NC2CCCC(Nc3ccnc4cc(Cl)ccc34)C2)n1 (centres undefined)
active: [1] -15.5% | [2] -50.8% | [3] -48.7% | [4] -86.5% | [5] -64.9% | [6] -71.1% | [7] -54.6% | [8] -23.7% | [9] -96% | [10] -85.8% | [11] 1.31% | [12] -86% | [13] -89.8% | [14] -81.2% | [15] -59.6% | [16] -76.7% | [17] -92.8% | [18] -90.9% | [19] -86.5%

COc1ccc(SC2c3cc(OC)c(OC)cc3Oc3nc(N)c(C#N)c(N)c32)cc1 (centres undefined)
active: [1] -60.9% | [2] -70.9% | [3] -95% | [4] -42.1% | [5] -70% | [6] -19.9% | [7] -72.5% | [8] -51.7% | [9] -82.6% | [10] -79% | [11] -82.8% | [12] -68.9% | [13] -67.5% | [14] -79.5% | [15] -61.8% | [16] -69.5% | [17] -96.6% | [18] -43% | [19] -87.2%

CCCCC[C@H]1C/C=C2/C(=O)C=C[C@@H]2C/C=C\CCCC(=O)O1
active: [1] -17.4% | [2] -65.1% | [3] -52.7% | [4] -46.3% | [5] -1.5% | [6] -39.5% | [7] -78.4% | [8] -23.6% | [9] -76.4% | [10] -47.6% | [11] -32.4% | [12] -24.8% | [13] 7.59% | [14] -89.9% | [15] 3.72% | [16] -33.5% | [17] -71.4% | [18] -49.4% | [19] -29.3%

Cc1cc(N2CCN(c3ccnc4cc(Cl)ccc34)CC2)nc(NC2CCCCC2)n1
inactive: [1] 29.9% | [2] 64.4% | [3] 58.5% | [4] 29.6% | [6] 20.4% | [7] 50.2% | [8] 34% | [9] 37.9% | [11] 51.5% | [14] 48.8% | [15] 47.4% | [16] 18.9% | [17] 43%
active: [5] 1.4% | [10] -48.4% | [20] 5.36% | [13] -3.08% | [18] -0.92% | [19] -45.1%
